The nature of experiment [1]: BET inhibitor-based combinations targeting novel dependencies in MECOM-rearranged (r) AML: OCI-AML3 cell line (AID 2202232). Also: nearly all actives have a fitted effect of over 35% in size. Particulars: CellTiter-Glo luminescence, 48 h; Potency: OCI-AML3 viability; series mostly up to 46 µM. Summed up: (§1)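 Luminescent ATP readout (CellTiter-Glo) after 48 hr drug exposure gives viability. Curves span 11 concentrations and are normalized to DMSO and empty wells. Activity is reported as area under the curve and its Z-transform within each cell line.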

Experiment [2] can be described thus: BET inhibitor-based combinations targeting novel dependencies in MECOM-rearranged (r) AML: MV-4-11 cell line (AID 2202233). Also: nearly all actives have a fitted effect of over 45% in size. The settings on record: MV-4-11 AML viability, CellTiter-Glo luminescence, 48 h; series mostly up to 46 µM. The method, boiled down:
(§2)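 Luminescent ATP readout (CellTiter-Glo, 15 min at room temperature) after 48 hr drug exposure gave viability. Dose-response curves, normalized to DMSO and empty-well controls, were summarized as area under the curve and its mean-centred Z-score.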
In general terms: In ATP-based viability assays light output follows the ATP content of the culture.

The nature of experiment [3]: BET inhibitor-based combinations targeting novel dependencies in MECOM-rearranged (r) AML: HNT-34 cell line (AID 2202234). Also: nearly all actives have a fitted effect of over 35% in size. Particulars: HNT-34 AML viability, CellTiter-Glo luminescence, 48 h; series mostly up to 46 µM. Summed up: as §2
Experiment [4] in a line: BET inhibitor-based combinations targeting novel dependencies in MECOM-rearranged (r) AML: UCSD-AML1 cell line (AID 2202235). Also: nearly all actives have a fitted effect of over 40% in size. Particulars: UCSD-AML1 AML cells viability, CellTiter-Glo, 48 h; series mostly up to 46 µM. The method, boiled down: as §2
Experiment [5] is described as follows: BET inhibitor-based combinations targeting novel dependencies in MECOM-rearranged (r) AML: AML-191 cell line (AID 2202236; also: nearly all actives have a fitted effect of over 35% in size). The settings on record: AML-191 viability, CellTiter-Glo luminescence, 48 h; series mostly up to 46 µM. Summed up: as §1
Experiment [6] is described as follows: BET inhibitor-based combinations targeting novel dependencies in MECOM-rearranged (r) AML: AML-194 cell line (AID 2202237; also: nearly all actives have a fitted effect of over 40% in size). The settings on record: AML-194 (MECOM-r AML) viability, CellTiter-Glo, 48 h; series mostly up to 46 µM. Summed up: as §1

Inconclusive results are not listed. Calls of active or inactive are those of the source. Calls follow the shape of the dose curve; as a rule, active = well fitted curve in the direction sought with a large enough effect; inconclusive = small, poorly fitted or top-dose-only effect, or another doubt; inactive = no such curve, though single readings can be large; an effect the other way counts as inactive or inconclusive. Starred links: 1 amine or outer side, 2 acyl side, 3 side chain; linkers in the order of their positions; H or OH if unused. Positions of bridges follow the written chain, without caps; N, C: chain ends. Non-standard residues stand in square brackets, D forms with d. Residues, ends and D or L forms follow the SMILES beside them. Chains are numbered I, II in the order given. Actinocin(9to1) = Cc1c2oc3c(C)ccc(C(=O)[*:1])c3nc-2c(C(=O)[*:2])c(N)c1=O; NMeV = CN[CH](C(=O)O)C(C)C; Sar = CNCC(=O)O
Potency is read from the fitted curve at half-maximal effect.

`Cc1cc(OCCCc2c3n(c4c(-c5c(C)nn(C)c5C)c(Cl)ccc24)[C@H](C)CN(c2cn(C)c4ccc(C(=O)O)cc24)C3=O)cc(C)c1Cl`: the Potency in experiment [1] is 2.63 µM (active); in experiment [2], 0.468 µM (active); in experiment [3], 2.95 µM (active); in experiment [4] it was 20.9 µM (active); in experiment [5] it was 20.9 µM (active); in experiment [6], 14.8 µM (active).
For `COc1cc(C(N)=O)ccc1NC(=O)[C@@H]1N[C@@H](CC(C)(C)C)[C@@]2(C(=O)Nc3cc(Cl)ccc32)[C@H]1c1cccc(Cl)c1F`, the Potency is 0.934 µM (active) in experiment [1]; 0.0934 µM (active) in experiment [2]; 0.148 µM (active) in experiment [3]; 0.209 µM (active) in experiment [4]; 0.468 µM (active) in experiment [5]; 0.59 µM (active) in experiment [6].
On to `CC(C)(O)CC[C@@H](O)[C@](C)(O)[C@H]1CC[C@@]2(O)C3=CC(=O)[C@@H]4C[C@@H](O)[C@@H](O)C[C@]4(C)[C@H]3CC[C@]12C`, for which the Potency entry in experiment [1], in experiment [2], in experiment [3], in experiment [4], in experiment [5] and in experiment [6] was “inactive” each time.
Take `N#Cc1ccnc(N2C(=O)CC[C@H]2C(=O)N(c2cncc(F)c2)C(C(=O)NC2CC(F)(F)C2)c2ccccc2Cl)c1` (stereo partly specified): the Potency result in experiment [1], in experiment [2], in experiment [3], in experiment [4], in experiment [5] and in experiment [6] was “inactive” in each case.
Turning to `COc1ccc(-c2oc3c(CC=C(C)C)c(OC4O[C@H](CO)[C@@H](O)[C@H](O)[C@H]4O)cc(O)c3c(=O)c2OC2O[C@@H](C)[C@H](O)[C@@H](O)[C@H]2O)cc1` (stereo partly specified), the Potency entry in experiment [1], in experiment [2], in experiment [3], in experiment [4], in experiment [5] and in experiment [6] was “inactive” each time.
In the case of `C=C1CC[C@@H]2[C@](C)(CO)[C@H](O)CC[C@@]2(C)[C@@H]1C/C=C1/C(=O)OC[C@H]1O`, the Potency was 3.72 µM (active) in experiment [1]; 2.95 µM (active) in experiment [2]; 5.25 µM (active) in experiment [3]; 10.5 µM (active) in experiment [4]; 5.9 µM (active) in experiment [5]; 9.34 µM (active) in experiment [6].
Consider `COc1cc2c3c(n(CCCNCCO)c(=O)c2cc1OC)-c1cc2c(cc1C3=O)OCO2`, for which the Potency is 0.0934 µM (active) in experiment [1]; 0.059 µM (active) in experiment [2]; 0.059 µM (active) in experiment [3]; 0.0742 µM (active) in experiment [4]; 0.166 µM (active) in experiment [5].
`COc1cc(-c2cn(C)c(=O)c3cnccc23)c(OC)cc1CN(C)C`: the Potency in experiment [1] was 1.18 µM (active); in experiment [2], 4.17 µM (active). Also, the Potency result in experiment [3], in experiment [4], in experiment [5] and in experiment [6] was “inactive” throughout.
For the compound `CNc1nc(-c2ccc3c(N)n[nH]c3c2)cc(N2C[C@@H](C(=O)NC3CCCCC3)CC[C@H]2C)n1`, the Potency in experiment [1] was 5.9 µM (active); in experiment [2], 14.8 µM (active); in experiment [3], 13.2 µM (active); in experiment [4], 0.742 µM (active); in experiment [5], 23.5 µM (active).
Taken in the same sequence, the figures for `Cc1ncc(NC(=O)c2cccc(C(F)(F)F)c2)cc1-c1cnc(OC2CCOCC2)c(N2CCOCC2)c1` were 0.0833 µM (active), 16.6 µM (active), 6.61 µM (active), 8.33 µM (active) and 11.8 µM (active).
`N#Cc1ccc(Cn2cncc2CN2CCN(c3cccc(Cl)c3)C(=O)C2)cc1`: the Potency in experiment [1] is 2.95 µM (active); in experiment [2] it was 7.42 µM (active); in experiment [3], 1.66 µM (active); in experiment [4], 3.72 µM (active).
Consider `CC1(C)O[C@@H]2C[C@H]3[C@@H]4C[C@H](F)C5=CC(=O)C=C[C@]5(C)[C@H]4[C@@H](O)C[C@]3(C)[C@]2(C(=O)CO)O1`, for which the Potency entry in experiment [1], in experiment [2], in experiment [3], in experiment [4] and in experiment [6] was “inactive” throughout.
Take `CCOCOC[C@H](C[C@H](C)C(=O)NO)NC(=O)c1ccc(Oc2ccccc2)cc1`: the Potency in experiment [1] was 23.5 µM (active); in experiment [3], 26.3 µM (active). For the same compound, the Potency entry in experiment [2], in experiment [4] and in experiment [6] was “inactive” throughout.
For `COc1ccc2[nH]c3c(c2c1)CCN[C@]31CS[C@@H]2c3c(OC(C)=O)c(C)c4c(c3[C@H](COC1=O)N1[C@@H]2[C@H]2c3c(cc(C)c(OC)c3O)C[C@@H]([C@@H]1O)N2C)OCO4`, the Potency in experiment [1] was 0.0034 µM (active); in experiment [2], 0.0019 µM (active); in experiment [3] it was 0.0034 µM (active); in experiment [4] it was 0.0038 µM (active); in experiment [6], 0.0038 µM (active).
As for `Cc1c(-c2c(-c3ccc(F)o3)sc3ncnc(O[C@@H](Cc4ccccc4OCc4ccnn4CC(F)(F)F)C(=O)O)c23)ccc(OCCN2CCN(C)CC2)c1Cl`, the Potency in experiment [1] is 0.296 µM (active); in experiment [2], 0.0235 µM (active); in experiment [3], 0.332 µM (active); in experiment [4], 1.32 µM (active); in experiment [5] it was 5.25 µM (active); in experiment [6] it was 4.68 µM (active).
`CS(=O)(=O)Nc1cc2occ(NC=O)c(=O)c2cc1Oc1ccccc1`: the Potency result in experiment [1], in experiment [2], in experiment [3], in experiment [4], in experiment [5] and in experiment [6] was “inactive” throughout.
Turning to `Cc1ccc(-c2nn(C(C)(C)CNC(=O)c3ccncc3)c3ncnc(N)c23)cc1`, the Potency in experiment [1] was 16.6 µM (active); in experiment [2], 11.8 µM (active); in experiment [3] it was 8.33 µM (active); in experiment [4], 7.42 µM (active); in experiment [5], 7.42 µM (active); in experiment [6], 7.42 µM (active).
As for `Cc1ccc2nc(NCCN)c3ncc(C)n3c2c1`, the Potency in experiment [1] is 9.34 µM (active); in experiment [2] it was 4.68 µM (active); in experiment [3], 8.33 µM (active); in experiment [4], 7.42 µM (active); in experiment [5], 5.9 µM (active); in experiment [6], 8.33 µM (active).
As to `Cc1c2oc3c(C)ccc(C(=O)NC4C(=O)NC(C(C)C)C(=O)N5CCCC5C(=O)N(C)CC(=O)N(C)C(C(C)C)C(=O)OC4C)c3nc-2c(C(=O)NC2C(=O)NC(C(C)C)C(=O)N3CCCC3C(=O)N(C)CC(=O)N(C)C(C(C)C)C(=O)OC2C)c(N)c1=O` (stereo unspecified) (I: TVP[Sar][NMeV] / II: TVP[Sar][NMeV]; ester I:1-I:C, II:1-II:C; linker I:N-II:N via Actinocin(9to1); configuration not given here), the Potency in experiment [1] was 0.0032 µM (active); in experiment [2], 0.0014 µM (active); in experiment [3], 0.0057 µM (active); in experiment [4], 0.0032 µM (active); in experiment [5] it was 0.0102 µM (active); in experiment [6], 0.0115 µM (active).

The record behind these values is PubChem BioAssay (NCATS).
